# The list is not random: actives were taken first. Their share in the collection is about 12%.
# SARS PLpro yeast: SARS-CoV PLP inhibition in yeast; AID 485353; Potency, µM (highest dose often 32.9 µM), hits mostly activators; S. cerevisiae expressing SARS-CoV PLpro, growth rescue; actives 0.19% (n = 330,000); note: nearly all actives have a fitted effect of over 55% in size
# Shiga toxin inh: inhibitors of Shiga toxin in Vero cells; actives 9.2% (n = 290,000); Vero cells, Shiga toxin protein synthesis inhibition reporter; inhibition, % at 38.7 µM; in the data active = inhibition mostly above about 28%, no sharp cut-off; inactive = mostly below about 43%
# Cycloheximide cs: counter-screen for Shiga toxin inhibitors: cycloheximide protein synthesis inhibition; cell reporter, cycloheximide protein synthesis inhibition counterscreen; max response, %; actives 12% (n = 300,000); in the data active = max response mostly above about 13%, no sharp cut-off; inactive = mostly below about 14%; note: read at 38.3 µM for the half of the compounds with a filed dose
# NS1 function inh: blocks influenza NS1 protein function | Potency, µM (series often up to 46.1 µM) | actives 0.4% (n = 270,000); note: actives are rising curves; nearly all actives have a fitted effect of over 50% in size
#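 Read-out: OD600 growth recovery of NS1-expressing budding yeast. Cells grown overnight at 30C in -URA glucose medium, washed, resuspended and diluted 1:100 in 2% galactose assay medium, pH 6.0. Same strain lacking NS1 served as positive control.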
# Hits are given with their value; n = inactive; u = inconclusive; x = not tested or not shown; + = active, no number; ! = not confirmed by another sample. Unless noted, calls come from the whole dose curve.
SMILES,SARS PLpro yeast,Shiga toxin inh,Cycloheximide cs,NS1 function inh
COc1ccc(C(=O)/C=C/c2ccc(N3CCCCC3)c([N+](=O)[O-])c2)cc1,n,n,n,n
CN1C(=O)C(=Cc2cn(CC#N)c3ccccc23)C(=O)N(C)C1=O,n,n,n,n
COc1ccccc1C(=O)Nc1cccc2cccnc12,n,n,38.5,n
COCCN(C(=O)CCSc1ccc(F)cc1)c1c(N)n(Cc2ccccc2)c(=O)[nH]c1=O,n,x,x,x
Cc1c(NC(=O)COC(=O)C2=COCCO2)cccc1[N+](=O)[O-],n,x,x,x
C#CCOCCOCCOCCNc1nc(N2CCN(C(=O)[C@H]([C@@H](C)CC)n3cc([C@@H](N)CO)nn3)CC2)nc(N2CCN(C(=O)[C@H](CCCCN)n3cc([C@@H](N)CC(C)C)nn3)CC2)n1,n,n,n,n
O=S(=O)(O)C(c1ccccc1)[C@@H](O)c1ccccc1 (stereo partly drawn),x,x,x,n
O=c1/c(=C\c2cccnc2)sc2nc3ccccc3n12,n,127.2,31.3,n
CCOCCn1c(-c2ccc(OC)cc2)nc2ccccc21,n,n,n,n
Cc1ccc(NC(=O)CN2C(=O)S/C(=C/c3ccc(-c4cccc(C(=O)O)c4)o3)C2=O)cc1,n,n,n,n
CCOCCCNC(=O)C(NC(=O)C1CCC(=O)N1)c1ccc(C)cc1 (stereo not drawn),n,n,n,n
CCCCOC(=O)c1ccc(-c2ccc(/C=N/NC(=S)NCC)o2)cc1,n,n,n,n
COc1ccc2c(Cl)c(C(=O)NCCCn3ccnc3)sc2c1Cl,n,n,n,n
O=C(Oc1ccc(Cl)cc1)N1CCCCC1,n,49,35,n
CCOC(=O)Cn1cc(/C=C(\C#N)C(=O)N2CCOCC2)c2ccccc21,n,74.0,10.3,n
Cn1c(=O)c2c(nc(N3CCN(C(=O)c4ccco4)CC3)n2CCSc2ncccn2)n(C)c1=O,n,n,n,x
Oc1ccc(Nc2nc(Cl)nc(NCc3ccco3)n2)cc1,n,n,34,u
C=C1CC2COC(=O)C2(Cc2ccc3ccccc3c2)C1 (stereo not drawn),x,n,n,x
Clc1ccc2ccc3cccnc3c2n1,n,n,n,n
Fc1ccc2[nH]c3c(NCc4ccccc4)ncnc3c2c1,n,n,n,n
COc1ccc(C(=O)CC(=O)C(=O)Nc2cccc(F)c2)cc1,n,50,19,n
CC(C)(C)n1cnc(C(N)=O)c1N,n,n,n,n
CN1CCSc2ccc(C(=O)Nc3ccc(Cl)cc3)cc21,n,59,37,n
COCc1nnc(NC(=O)CS(=O)(=O)c2ccc(C)cc2)s1,n,n,n,n
CN(CC(=O)Nc1cccc(F)c1)C(=O)CCc1nc2cc(S(=O)(=O)N3CCOCC3)ccc2n1C,n,x,x,x
SMILES,SARS PLpro yeast,Shiga toxin inh,Cycloheximide cs,NS1 function inh
C/C(=N\Nc1cccc(C(F)(F)F)c1)c1ccc(O)cc1,n,50,n,x
CCC(C)[C@H](NC(=O)N1CC(=O)Nc2ccccc21)C(=O)N[C@@H](C(=O)O)c1ccccc1 (stereo partly drawn),x,n,n,n
COCC(=O)N1CCC(n2nccc2NC(=O)CCOc2ccccc2)CC1,n,36,24,n
COCc1cc(S(=O)c2ccc(Cl)cc2)nc(C)n1 (stereo not drawn),n,n,16,n
Cc1ccc(CC2CC(=O)N(c3ncccn3)C2=O)cc1 (stereo not drawn),n,n,n,n
CC(C)OC(=O)c1cccc(C(=O)O)n1,n,n,n,n
CCCC(=O)Nc1cc(S(=O)(=O)N(CC)CC)ccc1Cl,n,n,n,n
O=C(NC(=S)Nc1ccc(O)cc1)c1ccccc1Cl,n,n,34,n
O=C(/C=C/c1ccc2c(c1)OCO2)c1ccc[nH]1,n,+,79,n
CC(C)(C)c1ccc(C(=O)N/N=C/c2ccccn2)cc1,n,84.7,45.4,n
Nc1ncnc2c1ncn2[C@@H]1O[C@H](CNC(=O)[C@H](N)Cc2cscn2)[C@@H](O)[C@H]1O,n,x,x,x
Cc1ccc(/C=N/NC(=O)c2c[nH]c3ccccc23)s1,n,77,30,n
O=C(NCc1ccc2c(c1)OCO2)C1COc2ccccc2O1 (stereo not drawn),u,34,n,n
Cc1[nH]c2ccccc2c1N=Nc1cccc(C(=O)O)c1,n,107.7,58.5,n
CCS(=O)(=O)N1Cc2ccccc2CC1C(=O)NCC12CC3CC(CC(C3)C1)C2 (stereo not drawn),n,n,n,n
CC(=O)N/N=C(/C)c1ccc(NC(=O)c2csc(C)c2C)cc1,n,147,40,n
Cc1ccc(C)c(OCC(=O)NNC(=O)CSC(=S)N2CCCC2)c1,n,x,x,x
CCOC(=O)N1CCN(C(=O)CCn2nc(-c3ccc(Cl)cc3)ccc2=O)CC1,n,n,n,u
COc1ccc(-c2cn3cccc(C)c3n2)cc1F,n,113,57,n
CCC(=O)Nc1ccc(NC(=O)c2cccc(OC)c2)nc1,n,24,23,n
COc1ccc(NC(=O)Cc2coc3cc(C)ccc23)cn1,n,69,n,x
COc1ccccc1NC(=O)NC(=O)c1ccccc1,n,58.9,22.9,n
COc1ccc(NC(=O)COc2ccc(/C=N/NC(=O)c3cccnc3)cc2OC)cc1,n,32,n,n
CCC(CC)C(=O)Nc1cccc(/C(C)=N\NC(=O)c2ccc(C)s2)c1,n,n,14,n
Cc1ccnc(N/C=C(\C#N)c2nc(-c3cccc(Br)c3)cs2)c1,n,n,15.5,n
SMILES,SARS PLpro yeast,Shiga toxin inh,Cycloheximide cs,NS1 function inh
COc1ccccc1OCC#CCN1CCCC1,n,n,n,n
CCCCCCCCCCCCCCCCCCCCCCCCCCCCCC,x,n,n,x
O=[N+]([O-])c1ccc(COc2cccnc2)cc1,n,56,41,x
Cc1ccc(CNC(=O)CCc2ccccc2)cc1,n,n,15.2,n
Nc1ccc(C(=O)c2ccccc2C(=O)O)cc1Cl,n,n,n,n
COC(=O)c1ccc(NC(=O)c2cccc(NC(=O)c3ccco3)c2)cc1,n,n,n,n
CCOC(=O)c1ccc(NC(=O)Nc2ccccn2)cc1,n,61,24,n
COc1ccc(OCCCSc2ncccn2)cc1,n,104,39,n
CC(=O)Nc1ccc2c(c1)CN(c1cc(C)ccc1C)CO2,n,n,n,n
Cc1ccc(C(=O)CSc2nnnn2-c2ccccc2)o1,n,49,n,x
COc1ccc(N2CCN(C(=O)c3cccc(NC(=O)c4ccco4)c3)CC2)cc1,n,n,n,n
CC1(C)CC(c2nc(-c3ccc(Cl)cc3)cs2)CCS1 (stereo not drawn),n,n,n,n
Cc1ccc(S(=O)(=O)N/N=C\c2cn(CC(N)=O)c3ccccc23)cc1,n,n,n,n
CCOc1ccc(CN(C)CC(=O)NCc2ccccc2Cl)cc1,n,36,n,x
C=CCSc1nnc(-c2ccncc2)n1-c1ccc(OCC)cc1,n,n,n,n
Cc1ccsc1/C=N/NC(=O)c1c[nH]c2ccccc12,n,106,60,n
CCC(NC(=O)c1cc(COc2ccc(OC)cc2Cl)on1)c1ccncc1 (stereo not drawn),n,n,64,n

# Screening results from PubChem BioAssay.
